Measurements published in ChEMBL document CHEMBL2218924, “A broad activity screen in support of a chemogenomic map for kinase signalling research and drug discovery” (Biochem J, 2013).

Tests used:
[1] = biological target: Mitogen-activated protein kinase 10 (Homo sapiens) (UniProt P53779); settings: at 1 µM
[2] = biological target: Mitogen-activated protein kinase 10 (Homo sapiens) (UniProt P53779); settings: at 10 µM
[3] = biological target: Vascular endothelial growth factor receptor 2 (Homo sapiens) (UniProt P35968); settings: at 1 µM
[4] = biological target: Vascular endothelial growth factor receptor 2 (Homo sapiens) (UniProt P35968); settings: at 10 µM
[5] = biological target: LIM domain kinase 1 (Homo sapiens) (UniProt P53667); settings: at 1 µM
[6] = biological target: LIM domain kinase 1 (Homo sapiens) (UniProt P53667); settings: at 10 µM
[7] = biological target: Mitogen-activated protein kinase 8 (Homo sapiens) (UniProt P45983); settings: at 1 µM
[8] = biological target: Mitogen-activated protein kinase 8 (Homo sapiens) (UniProt P45983); settings: at 10 µM
[9] = biological target: Mitogen-activated protein kinase 9 (Homo sapiens) (UniProt P45984); settings: at 1 µM
[10] = biological target: Mitogen-activated protein kinase 9 (Homo sapiens) (UniProt P45984); settings: at 10 µM

Mitogen-activated protein kinase 9 (Homo sapiens), sequence (P45984 whole entry, looked up): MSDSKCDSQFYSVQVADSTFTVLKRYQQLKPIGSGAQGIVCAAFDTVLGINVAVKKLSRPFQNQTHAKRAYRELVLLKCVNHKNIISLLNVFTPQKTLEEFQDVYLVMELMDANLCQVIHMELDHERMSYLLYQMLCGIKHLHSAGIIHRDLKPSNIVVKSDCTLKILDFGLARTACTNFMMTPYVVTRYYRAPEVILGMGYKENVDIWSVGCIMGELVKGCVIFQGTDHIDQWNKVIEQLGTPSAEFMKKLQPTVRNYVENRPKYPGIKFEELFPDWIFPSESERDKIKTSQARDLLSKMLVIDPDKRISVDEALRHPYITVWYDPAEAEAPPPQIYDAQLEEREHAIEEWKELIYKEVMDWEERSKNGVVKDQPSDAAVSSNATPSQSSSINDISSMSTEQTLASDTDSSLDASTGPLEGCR
LIM domain kinase 1 (Homo sapiens), sequence (P53667 whole entry, looked up, the tested form may be a part): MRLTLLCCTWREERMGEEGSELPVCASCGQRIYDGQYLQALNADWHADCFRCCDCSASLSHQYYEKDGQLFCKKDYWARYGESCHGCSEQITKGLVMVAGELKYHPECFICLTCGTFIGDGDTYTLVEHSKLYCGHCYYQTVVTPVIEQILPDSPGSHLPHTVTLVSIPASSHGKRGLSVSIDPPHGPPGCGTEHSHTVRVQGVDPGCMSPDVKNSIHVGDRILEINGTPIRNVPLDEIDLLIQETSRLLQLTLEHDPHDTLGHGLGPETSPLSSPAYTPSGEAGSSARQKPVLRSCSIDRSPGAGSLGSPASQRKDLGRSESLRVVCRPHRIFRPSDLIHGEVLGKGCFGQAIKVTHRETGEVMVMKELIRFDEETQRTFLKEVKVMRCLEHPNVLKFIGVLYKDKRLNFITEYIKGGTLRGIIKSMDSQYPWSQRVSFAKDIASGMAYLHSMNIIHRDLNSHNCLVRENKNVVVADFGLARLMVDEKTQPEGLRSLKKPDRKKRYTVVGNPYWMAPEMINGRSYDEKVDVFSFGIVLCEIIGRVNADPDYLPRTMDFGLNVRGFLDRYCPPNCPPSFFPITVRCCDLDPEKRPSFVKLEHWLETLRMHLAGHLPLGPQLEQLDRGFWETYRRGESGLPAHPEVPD
Mitogen-activated protein kinase 8 (Homo sapiens), sequence (P45983 whole entry): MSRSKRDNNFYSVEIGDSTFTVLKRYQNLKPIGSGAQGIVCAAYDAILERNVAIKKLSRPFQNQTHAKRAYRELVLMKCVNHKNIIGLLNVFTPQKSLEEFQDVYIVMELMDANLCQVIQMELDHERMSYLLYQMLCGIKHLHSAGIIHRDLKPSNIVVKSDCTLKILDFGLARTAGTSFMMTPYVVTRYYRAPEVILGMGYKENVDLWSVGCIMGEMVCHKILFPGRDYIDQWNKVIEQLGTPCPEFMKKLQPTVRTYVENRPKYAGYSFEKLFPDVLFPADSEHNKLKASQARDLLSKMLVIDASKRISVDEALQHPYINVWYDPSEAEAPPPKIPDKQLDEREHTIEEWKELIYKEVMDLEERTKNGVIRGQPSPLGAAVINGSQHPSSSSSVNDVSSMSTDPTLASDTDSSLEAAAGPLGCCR
Mitogen-activated protein kinase 10 (Homo sapiens), sequence (P53779 whole entry): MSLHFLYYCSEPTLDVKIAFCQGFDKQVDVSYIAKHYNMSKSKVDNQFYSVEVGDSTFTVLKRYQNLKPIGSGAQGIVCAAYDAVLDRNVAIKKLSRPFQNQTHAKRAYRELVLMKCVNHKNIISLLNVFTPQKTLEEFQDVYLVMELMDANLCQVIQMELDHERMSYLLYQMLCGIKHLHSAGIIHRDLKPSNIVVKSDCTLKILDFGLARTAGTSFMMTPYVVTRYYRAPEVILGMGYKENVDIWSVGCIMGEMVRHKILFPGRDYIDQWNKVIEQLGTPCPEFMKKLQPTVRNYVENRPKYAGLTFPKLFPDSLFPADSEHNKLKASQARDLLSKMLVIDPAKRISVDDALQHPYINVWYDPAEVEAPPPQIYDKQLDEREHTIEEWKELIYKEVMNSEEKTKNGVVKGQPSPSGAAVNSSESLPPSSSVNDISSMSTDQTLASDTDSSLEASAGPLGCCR
Vascular endothelial growth factor receptor 2 (Homo sapiens), sequence (P35968 whole entry, the tested form may be a part): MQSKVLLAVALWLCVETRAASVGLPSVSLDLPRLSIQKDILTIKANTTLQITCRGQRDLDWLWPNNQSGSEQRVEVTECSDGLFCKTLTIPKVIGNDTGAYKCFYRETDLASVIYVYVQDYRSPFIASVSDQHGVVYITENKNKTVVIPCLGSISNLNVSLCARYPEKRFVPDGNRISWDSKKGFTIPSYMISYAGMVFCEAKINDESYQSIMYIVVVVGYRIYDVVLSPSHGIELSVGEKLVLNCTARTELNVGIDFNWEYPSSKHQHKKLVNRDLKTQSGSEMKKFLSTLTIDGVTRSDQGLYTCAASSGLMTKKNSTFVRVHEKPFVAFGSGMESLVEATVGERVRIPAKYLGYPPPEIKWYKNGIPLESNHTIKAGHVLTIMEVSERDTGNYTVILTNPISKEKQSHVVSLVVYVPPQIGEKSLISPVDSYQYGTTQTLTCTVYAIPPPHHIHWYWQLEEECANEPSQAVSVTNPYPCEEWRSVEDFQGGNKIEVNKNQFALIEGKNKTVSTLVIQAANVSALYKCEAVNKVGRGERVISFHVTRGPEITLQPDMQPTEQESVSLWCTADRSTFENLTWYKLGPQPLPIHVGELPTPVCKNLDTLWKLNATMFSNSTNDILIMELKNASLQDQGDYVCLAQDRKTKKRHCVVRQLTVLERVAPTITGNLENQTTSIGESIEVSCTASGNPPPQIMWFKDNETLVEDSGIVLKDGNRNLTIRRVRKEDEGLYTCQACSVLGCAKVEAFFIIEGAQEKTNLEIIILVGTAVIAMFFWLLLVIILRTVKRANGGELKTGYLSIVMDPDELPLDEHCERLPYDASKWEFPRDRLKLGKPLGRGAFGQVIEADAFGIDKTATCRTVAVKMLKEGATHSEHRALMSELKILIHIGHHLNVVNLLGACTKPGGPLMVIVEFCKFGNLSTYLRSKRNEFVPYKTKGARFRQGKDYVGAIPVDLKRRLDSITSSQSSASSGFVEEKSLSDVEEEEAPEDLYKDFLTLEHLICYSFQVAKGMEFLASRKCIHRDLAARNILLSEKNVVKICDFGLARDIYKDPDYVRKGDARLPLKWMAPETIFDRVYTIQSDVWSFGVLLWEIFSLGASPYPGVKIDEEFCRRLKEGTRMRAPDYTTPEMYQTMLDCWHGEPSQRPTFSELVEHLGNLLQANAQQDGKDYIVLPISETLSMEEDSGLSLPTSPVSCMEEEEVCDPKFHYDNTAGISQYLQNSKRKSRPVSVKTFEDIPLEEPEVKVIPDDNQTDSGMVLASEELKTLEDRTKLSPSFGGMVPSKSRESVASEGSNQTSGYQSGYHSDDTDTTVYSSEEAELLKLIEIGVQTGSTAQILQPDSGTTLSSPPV

| Compound | residual activity [1] [%] | residual activity [2] [%] | residual activity [3] [%] | residual activity [4] [%] | residual activity [5] [%] | residual activity [6] [%] | residual activity [7] [%] | residual activity [8] [%] | residual activity [9] [%] | residual activity [10] [%] |
| --- | --- | --- | --- | --- | --- | --- | --- | --- | --- | --- |
| CCn1cnc2c(Nc3cccc(Cl)c3)nc(N[C@@H]3CCCC[C@@H]3N)nc21 | 91 | 84 | 85 | 45 | 89 | 63 |  |  |  |  |
| O=C1c2ccccc2-c2nc3nnnn3nc21 | 112 | 100 | 109 | 104 |  |  | 114 | 83 | 109 | 83 |
| O=C1Nc2ccc3ncsc3c2/C1=C/c1c[nH]cn1 | 20 | 20 | 2 | 0 | 55 | 10 | 63 | 22 | 71 | 16 |
| C[S+]([O-])c1ccc(-c2nc(-c3ccc(F)cc3)c(-c3ccncc3)[nH]2)cc1 (centres undefined) |  |  | 107 | 60 | 110 | 82 | 111 | 95 | 74 | 30 |
| CC(C)[C@H](CO)Nc1nc(Nc2cccc(Cl)c2)c2ncn(C(C)C)c2n1 |  |  |  | 58 | 98 | 90 |  |  | 90 | 97 |
| c1cc(-c2cnn3cc(-c4ccc(OCCN5CCCCC5)cc4)cnc23)ccn1 |  | 82 | 4 | 1 |  | 27 | 117 | 106 |  |  |
| COc1ccc2c(c1)/C(=C/c1cnc[nH]1)C(=O)N2 | 80 | 27 | 47 | 3 |  | 48 |  |  | 82 | 47 |
| O=c1[nH]c2ccccc2n1C1CCN(Cc2ccc(-c3nc4cc5[nH]cnc5cc4nc3-c3ccccc3)cc2)CC1 | 105 | 69 | 107 | 90 | 115 | 97 | 110 | 86 | 104 | 101 |
| CCc1nc(-c2ccc(OC)cc2)[nH]c1-c1ccncc1 | 126 | 123 |  |  | 100 |  | 104 | 106 | 102 | 105 |
| COC(=O)[C@@]1(O)C[C@H]2O[C@]1(C)n1c3ccccc3c3c4c(c5c6ccccc6n2c5c31)C(=O)NC4 | -3 | -1 | 3 | 0 | 6 | 3 | -12 | -20 | 5 | -11 |
| N/C(=N\[N+](=O)[O-])N/N=C\c1ccc(-c2cccc([N+](=O)[O-])c2)o1 | 95 | 79 | 92 | 84 |  |  |  |  | 100 | 98 |
| COc1ccc2c(c[n+](C)c3c4cc5c(cc4ccc23)OCO5)c1OC | 81 | 63 |  | 90 |  | 87 | 100 | 64 |  |  |
| COc1cc(OC)c(/C=C2\C(=O)Nc3ccccc32)c(OC)c1 | 85 | 103 | 96 | 91 | 83 | 83 |  |  | 89 | 88 |
| COc1cc2ncnc(Nc3ccc(OCc4ccccc4)cc3)c2cc1OC | 106 | 110 | 60 | 11 | 110 | 70 | 102 | 101 | 106 | 101 |
| O=[N+]([O-])/C=C/c1ccc2c(c1)OCO2 | 88 | 92 | 101 | 85 | 114 | 97 | 120 | 102 | 99 | 103 |
| CC(C)(C)c1cc(C=C(C#N)C#N)cc(Br)c1O |  | 54 | 107 | 83 | 111 |  | 116 | 110 | 103 | 114 |
| O=C1NC(=O)c2c1c1c3ccccc3n3c1c1c2c2ccccc2n1C1CCC3O1 | 63 | 56 | 38 | 18 |  |  |  |  |  |  |
